A3G deaminase: blocks human APOBEC3G single-stranded DNA deamination | recombinant A3G, ssDNA deamination FAM/TAMRA fluorescence | inhibition, % at 20 µM | hit rate 0.28% among 330,000 | AID 493012;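 active = inhibition of at least 40% at 20 µM, with no more than 30% in the related APOBEC3A deaminase screen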
Target sequence (Q9HC16 whole entry, looked up): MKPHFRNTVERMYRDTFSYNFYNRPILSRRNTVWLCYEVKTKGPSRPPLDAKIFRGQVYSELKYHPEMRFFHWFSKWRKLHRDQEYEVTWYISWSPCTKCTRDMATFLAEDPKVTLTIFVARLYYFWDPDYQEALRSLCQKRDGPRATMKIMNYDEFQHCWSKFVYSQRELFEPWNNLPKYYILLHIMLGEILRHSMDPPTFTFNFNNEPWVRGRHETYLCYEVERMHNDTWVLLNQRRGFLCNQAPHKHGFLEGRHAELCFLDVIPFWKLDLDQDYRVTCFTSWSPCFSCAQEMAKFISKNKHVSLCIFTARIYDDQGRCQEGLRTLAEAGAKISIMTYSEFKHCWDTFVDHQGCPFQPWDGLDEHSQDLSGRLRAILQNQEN
ADAM17 inh: inhibitors of human ADAM17. recombinant ADAM17, EDANS/DABCYL FRET peptide cleavage. inhibition, % at 6.95 µM. P78536. hit rate 0.83% among 370,000;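 active = inhibition above the mean of compounds lying between control limits plus 3 SD, set per campaign, cut at about 8.5% in these data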
ADAM10 inh: ADAM10 inhibition, QFRET primary screen; O14672; recombinant ADAM10, EDANS/DABCYL FRET peptide cleavage, 3 h; inhibition, % at 7 µM; hit rate 0.62% among 370,000;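 active = inhibition above a per-campaign cutoff equal to the mean of compounds falling between control-based bounds plus 3 SD, cut at about 20% in these data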
A3A deaminase: blocks human APOBEC3A ssDNA deamination; P31941; recombinant A3A, FAM/TAMRA ssDNA deamination fluorescence; inhibition, % at 20 µM; hit rate 0.41% among 330,000; AID 493011;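 active = at least 40% inhibition at 20 µM here, with at most 30% in a related deaminase screen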
Target sequence (P31941 whole entry, looked up): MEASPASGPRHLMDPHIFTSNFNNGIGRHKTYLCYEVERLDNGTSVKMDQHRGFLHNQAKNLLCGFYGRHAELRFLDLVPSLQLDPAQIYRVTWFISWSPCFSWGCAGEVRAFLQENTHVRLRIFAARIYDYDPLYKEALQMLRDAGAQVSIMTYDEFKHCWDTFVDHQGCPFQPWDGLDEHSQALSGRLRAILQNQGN
CendR NRP1 mod: modulators of CendR peptide binding to human neuropilin-1; O14786; FAM-RPARPAR peptide binding to NRP-1, fluorescence polarization; inhibition, % at 25 µM; hit rate 0.85% among 360,000; AID 602438;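 active = inhibition or corrected inhibition above about 18%, plus a signal ratio from 0.5 to 1.5, limit read from the data, passing the limit was not always enough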
ADAM10 confirm: confirmation of inhibitors of human ADAM10 | ADAM10 QFRET peptide cleavage, EDANS fluorescence | inhibition, % at 6.95 µM | hit rate 1% among 2,100 | shares compounds with ADAM10 inh;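 active = inhibition above about 20% chosen separately for each screening run, limit read from the data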
ADAM17 counter: counter-screen for ADAM10 exosite inhibitors: inhibitors of human ADAM17; ADAM17 QFRET peptide cleavage, EDANS fluorescence; inhibition, % at 6.95 µM; hit rate 0.5% among 2,100; shares compounds with ADAM10 inh;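 active = mean triplicate inhibition above the solvent-only control wells' mean plus 3 SD, cut at about 12% in these data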
ADAM10 counter: counter-screen for ADAM17 exosite inhibitors: inhibitors of human ADAM10; shares compounds with ADAM17 inh; recombinant ADAM10, EDANS/DABCYL FRET peptide cleavage, 3 h; inhibition, % at 6.95 µM; hit rate 47% among 2,900; AID 743256;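 active = mean inhibition over the triplicate runs exceeds the activity threshold set in the earlier primary screen, cut at about 20% in these data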
ADAM17 confirm: human ADAM17 inhibition, confirmation. shares compounds with ADAM17 inh. recombinant ADAM17, EDANS/DABCYL QFRET peptide cleavage. inhibition, % at 6.95 µM. hit rate 65% among 2,900. AID 743257;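 active = mean inhibition across replicates above the hit cutoff set in the primary screen, cut at about 8.5% in these data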
Each line names hits and unclear results; the compound was inactive in the other large screens (follow-up assays come after a bar, where shown). Only some compounds are listed: those with a hit (about 2.4% of all), similar ones and a draw of the others.

C=CC[C@H](CC(=O)N(CCO)Cc1ccccc1)C(=O)N[C@H](COC(=O)[C@@H](CC=C)CC(=O)OC(C)(C)C)Cc1c[nH]c2ccccc12	ADAM17 inh 12.8, ADAM10 inh 25.7 | ADAM10 confirm inactive | ADAM17 counter inactive | ADAM10 counter 45.4 | ADAM17 confirm 22.4
Cc1sc2ncn(CC(=O)NCCCC(=O)N3CCC(C(N)=O)CC3)c(=O)c2c1C	none
CCCC[C@H]1C2CC(OC(=O)NCCCc3ccccc3)C(C2)[C@H]2CCCCN21 (some centres undefined)	none (no result: A3G deaminase, A3A deaminase, CendR NRP1 mod)
O=C(NCCCN1CCOCC1)C1CC(=O)N(CCc2ccccc2)C1 (centres undefined)	none
COc1ccc(N(CC(O)Cn2c3ccccc3c3ccccc32)S(=O)(=O)c2ccccc2)cc1 (centres undefined)	ADAM17 inh 13.1, ADAM10 inh 31.3 | ADAM10 confirm 191.1 | ADAM17 counter 41.1 | ADAM10 counter inactive | ADAM17 confirm 12.4
Cc1c(O)ccc(C(=O)COc2ccccc2F)c1O	ADAM17 inh 12, ADAM10 inh 22 | ADAM10 confirm inactive | ADAM17 counter inactive | ADAM10 counter 27 | ADAM17 confirm 12
C=CCC[C@H](Cc1ccc(F)cc1)C(=O)OC[C@H](Cc1c[nH]c2ccccc12)NC(=O)[C@H](CC=C)CC(=O)NCCO	ADAM17 inh 9.4, ADAM10 inh 24.5 | ADAM10 confirm inactive | ADAM17 counter inactive | ADAM10 counter 43.3 | ADAM17 confirm 22.5
O=C(Nc1ccccc1)Nc1nc2ncccn2c1-c1ccc(C(F)(F)F)cc1	none (no result: A3G deaminase, A3A deaminase, CendR NRP1 mod)
O=C(c1cccc(Cl)c1)N1CCN(c2ccnc3cc(Cl)ccc23)CC1	none (no result: A3G deaminase, A3A deaminase, CendR NRP1 mod)
Oc1ccccc1N=Nc1nc(-c2ccccc2)c(-c2ccccc2)[nH]1	ADAM17 inh 9.9, ADAM10 inh 25.6 | ADAM10 confirm inactive | ADAM17 counter inactive | ADAM10 counter 28.5 | ADAM17 confirm 12.4
Cc1cc(C(O)c2ncc(-c3ccc(Oc4ccccc4)cc3)[nH]2)ccc1F (centres undefined)	ADAM17 inh 13.0, ADAM10 inh 20.9 (no result: A3G deaminase, A3A deaminase) | ADAM10 confirm inactive | ADAM17 counter inactive | ADAM10 counter 37.5 | ADAM17 confirm 15.5
CSCCC(NC(=O)c1cccc(S(=O)(=O)N2CCN(C(C)=O)CC2)c1)c1nc2ccccc2[nH]1 (centres undefined)	none (no result: A3G deaminase, A3A deaminase)
CC(NC(=O)c1c(N)[nH]c(C(=O)c2ccc(Cl)cc2)c1-c1ccc(Br)cc1)c1cccc2ccccc12 (centres undefined)	none (no result: A3G deaminase, A3A deaminase, CendR NRP1 mod)
CC(C)c1[nH]nc2c1C(c1ccc(F)cc1)N(Cc1ccccc1)C2=O (centres undefined)	none (no result: A3G deaminase, A3A deaminase, CendR NRP1 mod)
COc1ccc(NC(=S)Nc2nc(CC(=O)Nc3ccccc3OC)cs2)cc1	ADAM17 inh 9.3, ADAM10 inh 24 | ADAM10 confirm inactive | ADAM17 counter inactive | ADAM10 counter inactive | ADAM17 confirm 14
CC(=O)N1C[C@@H](CO)[C@@H](N(C)C(=O)Nc2cccc3ccccc23)C[C@H]1c1ccccc1	none (no result: A3G deaminase, A3A deaminase, CendR NRP1 mod)
COc1ccc(C(CC(=O)c2ccc(C)cc2)Nc2ccc([N+](=O)[O-])cc2)cc1 (centres undefined)	ADAM17 inh 14.4, ADAM10 inh 20.2 | ADAM10 confirm inactive | ADAM17 counter inactive | ADAM10 counter inactive | ADAM17 confirm 13.1
CCOC(=O)c1ccc(NC(=O)COC(=O)c2cccc(Oc3ccccc3)c2)cc1	ADAM17 inh 12.7, ADAM10 inh 28.1 | ADAM10 confirm inactive | ADAM17 counter inactive | ADAM10 counter 26.9 | ADAM17 confirm 14.3
NS(=O)(=O)c1ccc(NC(=O)c2ccc(S(=O)(=O)N3CCOCC3)o2)cc1	none
CN(C)c1ccc(C=C2C=Cc3ccccc32)cc1	none (no result: A3G deaminase, A3A deaminase)
Cc1ccc(S(=O)(=O)N(CC(=O)N=Nc2c(O)[nH]c3ccccc23)c2ccc(C)c(C)c2)cc1	ADAM17 inh 8.9, ADAM10 inh 22.6 (no result: A3G deaminase, A3A deaminase) | ADAM10 confirm inactive | ADAM17 counter inactive | ADAM10 counter 26.3 | ADAM17 confirm 17.6
CCOC(=O)[C@@]12CN(C(=O)OC(C)(C)C)CC=C1N(Cc1ccc(OC)cc1)C(=O)[C@H]2CC(=O)NCCCCc1ccccc1	ADAM17 inh 8.7, ADAM10 inh 22 (no result: A3G deaminase, A3A deaminase, CendR NRP1 mod) | ADAM10 confirm inactive | ADAM17 counter inactive | ADAM10 counter inactive | ADAM17 confirm 10
Cc1ccc(Nc2nc(N/N=C/c3c[nH]c4ccccc34)nc(N3CCOCC3)n2)cc1	ADAM17 inh 10, ADAM10 inh 22 | ADAM10 confirm inactive | ADAM17 counter inactive | ADAM10 counter 27 | ADAM17 confirm 16
COc1cc(C(=O)c2ccccc2)c(OC)cc1C(=O)Nc1ccc(O)cc1	ADAM17 inh 14.8, ADAM10 inh 29.9 | ADAM10 confirm inactive | ADAM17 counter inactive | ADAM10 counter inactive | ADAM17 confirm inactive
C=CCC[C@H](Cc1ccc(F)cc1)C(=O)OC[C@@H](Cc1c[nH]c2ccccc12)NC(=O)[C@@H](CC=C)CC(=O)NCCO	ADAM17 inh 16.7, ADAM10 inh 27.4 | ADAM10 confirm inactive | ADAM17 counter inactive | ADAM10 counter 35.2 | ADAM17 confirm 16.8
Cc1cccc(OCCCSc2nc3ccccc3[nH]2)c1	ADAM17 inh 10.1, ADAM10 inh 21.2 | ADAM10 confirm inactive | ADAM17 counter inactive | ADAM10 counter inactive | ADAM17 confirm 9.8
CC(=O)Nc1ccc(S(=O)(=O)NNC(=O)c2ccc3c(c2)OCO3)cc1	none
O=C1C(=O)N(C2CCCC2)C(=O)N1Cc1c(F)cccc1Cl	ADAM10 inh 21 | ADAM10 confirm inactive | ADAM17 counter inactive
O=C(O)c1ccccc1NS(=O)(=O)c1ccc(NNC(=S)Nc2ccc(OC(F)F)cc2)c([N+](=O)[O-])c1	ADAM17 inh 10.8, ADAM10 inh 23.7, CendR NRP1 mod 25.6 (no result: A3G deaminase, A3A deaminase) | ADAM10 confirm inactive | ADAM17 counter inactive | ADAM10 counter inactive | ADAM17 confirm 11.9
S=C1NCCOc2ccccc21	none (no result: A3G deaminase, A3A deaminase, CendR NRP1 mod)
Cc1nc2ccc(NC(=O)c3c(Cl)cccc3Cl)cc2c(=O)[nH]1	none (no result: A3G deaminase, A3A deaminase, CendR NRP1 mod)
Cc1cc(C(=O)Cn2ncc(Cl)c(Cl)c2=O)c(C)n1CC(F)(F)F	none
O=c1ccc(C(F)(F)F)cn1Cc1cc(=O)n2ccsc2n1	none
CCc1ccccc1NC(=O)C1CCN(C(=O)c2cccs2)CC1	none
CCOC(=O)CCCc1c[nH]c2ccccc12	none
